This is an account of results in PubChem BioAssay (Tox21).

“And” between values parts separate entries of the source, which are not always exact repeats. Equal values may be shown once. Results filed as inconclusive are left out. Some structures have more than one record in an assay (separate samples or runs), and their calls can disagree. The source made the active and inactive calls. Calls follow the shape of the dose curve; as a rule, active = well fitted curve in the direction sought with a large enough effect in the repeat runs; inconclusive = weak or mixed curves; inactive = no such curve, though single readings can be large; an effect the other way counts as inactive or inconclusive.

Experiment [1] in a line: Human pregnane X receptor (PXR) small molecule agonists, qHTS cell viability counter screen (AID 1346977). Also: nearly all actives have a fitted effect of over 50% in size. Also: potency is read from the fitted curve at half-maximal effect. In short, it runs like this: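 Viability counter screen: CellTiter-Fluor signal in PXR-Luc HepG2 cells, 24hr compound exposure, 37C, 5% CO2.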
A general note: Quantitative high-throughput screening tests each substance at several concentrations.

Experiment [2] is described as follows: Caspase-3/7 induction in HepG2 cells by small molecules, qHTS assay (AID 1346978). Also: nearly all actives have a fitted effect of over 15% in size. Also: potency is read from the fitted curve at half-maximal effect. In short, it runs like this:
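Wild-type HepG2 cells (2,000/well) were settled 5 h at 37 C, 5% CO2, then exposed to compounds in DMSO for 17 h. Caspase-3/7 activity was read by luminescence 30 min after adding Caspase-Glo 3/7 reagent at room temperature.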

Experiment [3] in a line: Caspase-3/7 induction in CHO-K1 cells by small molecules, qHTS cell viability counter screen (AID 1346979). Also: nearly all actives have a fitted effect of over 35% in size. Also: potency is read from the fitted curve at half-maximal effect. In short, it runs like this:
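Viability readout by fluorescence (CellTiter-Fluor) on wild-type CHO-K1 cells exposed for 16hr at 37C and 5% CO2 to compounds delivered in DMSO; reagent incubated 1hr before reading.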

Experiment [4] is described as follows: Caspase-3/7 induction in CHO-K1 cells by small molecules, qHTS assay (AID 1346980). Also: nearly all actives have a fitted effect of over 15% in size. Also: potency is read from the fitted curve at half-maximal effect. In short, it runs like this:
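Wild-type cells were seeded at 1,500 per well and settled 5 hr at 37 C, 5% CO2, then exposed to DMSO-dissolved compounds for 17 hr. Caspase-Glo 3/7 reagent was added, and luminescence was read after 30min at room temperature.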

A short description of experiment [5]: Caspase-3/7 induction in HepG2 cells by small molecules, qHTS cell viability counter screen (AID 1346981). Also: nearly all actives have a fitted effect of over 30% in size. Also: potency is read from the fitted curve at half-maximal effect. As to activity change, negative = cytotoxicity: series mostly up to about 92 µM. In short, it runs like this: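 Cell viability is measured as a cytotoxicity counter screen alongside the Caspase-Glo 3/7 readout in identical wells. Wild-type HepG2 cells are treated with test compounds for 16 hr at 37 C before CellTiter-Fluor addition and a 1-hr incubation.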

In experiment [6] the target is Nuclear receptor subfamily 1 group I member 2 (Homo sapiens) (UniProt O75469). The experiment can be described thus: Human pregnane X receptor (PXR) small molecule agonists, qHTS assay (AID 1346982). Also: nearly all actives have a fitted effect of over 35% in size. Also: potency is read from the fitted curve at half-maximal effect. In short, it runs like this: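 Cells: HepG2 stably carrying PXR-Luc. Medium held 5% charcoal-stripped FBS. Compounds in DMSO added after 5 hr plating, incubated 24 hr, then luminescence quantified with ONE-Glo.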

For experiment [7], the target named is Cytochrome P450 2D6 (Homo sapiens) (UniProt P10635). The experiment can be described thus: Cytochrome P450 Family 2 Subfamily D Member 6 (CYP2D6) small molecule antagonists: luciferase reporter qHTS assay (AID 1671196). Also: nearly all actives have a fitted effect of over 50% in size. Also: potency is read from the fitted curve at half-maximal effect. As to activity change, negative = inhibition: series mostly up to about 120 µM. In short, it runs like this:
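Enzyme and proluciferin substrate were first combined with test chemical for 10 min at room temperature. Adding NADPH regeneration solution started a 1 h reaction, stopped with luciferin detection reagent and read by luminescence 20 min later.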

Experiment [8] has as its target Cytochrome P450 2C19 (Homo sapiens) (UniProt P33261). Briefly: Cytochrome P450 Family 2 Subfamily C Member 19 (CYP2C19) small molecule antagonists: luciferase reporter qHTS assay (AID 1671197). Also: nearly all actives have a fitted effect of over 65% in size. Also: potency is read from the fitted curve at half-maximal effect. As to activity change, negative = inhibition: series mostly up to about 120 µM. In short, it runs like this: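 CYP2C19 P450-Glo, 1536-well qHTS. Cpd + enzyme/proluciferin substrate 10 min RT; + NADPH regen, 37C 1 h; stop with luciferin detection reagent, 20 min RT, luminescence (RLU). Pos ctrl ketoconazole.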

Experiment [9] deals with Cytochrome P450 2C9 (Homo sapiens) (UniProt P11712). Briefly: Cytochrome P450 Family 2 Subfamily C Member 9 (CYP2C9) small molecule antagonists: luciferase reporter qHTS assay (AID 1671198). Also: nearly all actives have a fitted effect of over 50% in size. Also: potency is read from the fitted curve at half-maximal effect. As to activity change, negative = inhibition: series mostly up to about 120 µM. In short, it runs like this:
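CYP2C9 activity was measured with a P450-Glo proluciferin substrate. Enzyme–substrate mix was held with compound for 10 min at room temperature, then NADPH regeneration solution was added for 1 h at 37C. Luciferin product was read as luminescence.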
(A reporter such as luciferase makes a cellular process visible.)

In experiment [10] the target is Cytochrome P450 1A2 (Homo sapiens) (UniProt P05177). Briefly: Cytochrome P450 Family 1 Subfamily A Member 2 (CYP1A2) small molecule antagonists: luciferase reporter qHTS assay (AID 1671199). Also: nearly all actives have a fitted effect of over 50% in size. Also: potency is read from the fitted curve at half-maximal effect. As to activity change, negative = inhibition: series mostly up to about 120 µM. In short, it runs like this: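 Compounds were incubated with CYP1A2 and a luminogenic proluciferin substrate for 10 min at room temperature before the reaction was started with NADPH regeneration solution. After 1 h, detection reagent was added and light output, proportional to CYP activity, was recorded.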

In experiment [11] the target is Voltage-gated inwardly rectifying potassium channel KCNH2 (Homo sapiens) (UniProt Q12809). The experiment can be described thus: Human Ether-a-go-go-Related Gene (hERG) channel small molecule antagonists: fluorescence cell-based qHTS assay (AID 1671200). In short, it runs like this:
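Thallium served as the potassium surrogate; its influx into dye-loaded U2OS cells carrying the channel was measured by fluorescence over 2 min.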

In experiment [12] the target is Cytochrome P450 3A4 (Homo sapiens) (UniProt P08684). The experiment can be described thus: Cytochrome P450 Family 3 Subfamily A Member 4 (CYP3A4) small molecule antagonists: luciferase reporter qHTS assay (AID 1671201). Also: nearly all actives have a fitted effect of over 50% in size. Also: potency is read from the fitted curve at half-maximal effect. As to activity change, negative = inhibition: series mostly up to about 120 µM. In short, it runs like this: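 Relative luminescence units after 20 min with luciferin detection reagent served as read-out. Beforehand, CYP3A4 turned over a proluciferin substrate for 1 h at room temperature with NADPH regeneration, following 10 min compound preincubation.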

Experiment [13] has as its target Nuclear receptor subfamily 1 group I member 2 (Rattus norvegicus) (UniProt Q9R1A7). The experiment can be described thus: Rat pregnane X receptor (rPXR) activation by small molecules, qHTS assay (AID 1346983). Also: nearly all actives have a fitted effect of over 20% in size. Also: potency is read from the fitted curve at half-maximal effect. The settings on record: rPXR luciferase reporter cells, One-Glo luminescence, 24 h; max activation: stronger effect = higher value. In short, it runs like this:
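Cell-based rPXR luciferase reporter assay, 2,000 cells per well, rested 5hr at 37 C before compound addition in DMSO, then 24 hr at 37 C. One-Glo reagent was added and luminescence read after 30 min at room temperature.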

Experiment [14] deals with Nuclear receptor subfamily 1 group I member 2 (Homo sapiens) (UniProt O75469). The experiment can be described thus: CYP3A4 induction through human pregnane X receptor (PXR) by small molecules, qHTS assay (AID 1346984). Also: nearly all actives have a fitted effect of over 40% in size. In short, it runs like this: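 Quantitative HTS in DPX-2 cells, i.e. HepG2 transfected with PXR response element and CYP3A4-promoter luciferase. Compounds in DMSO incubated 24hr at 37C; then P450-Glo CYP3A4 substrate, 3uM final, 3hr; One-Glo luminescence.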

For experiment [15] the target is unchanged. Briefly: Human pregnane X receptor (PXR) activation by small molecules, qHTS assay (AID 1346985). Also: nearly all actives have a fitted effect of over 40% in size. Also: potency is read from the fitted curve at half-maximal effect. In short, it runs like this:
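DPX-2 cells (HepG2 co-transfected with a PXR response element and a CYP3A4-promoter luciferase construct) were seeded at 2,000 per well, rested 5 hr at 37C, then exposed to DMSO-dissolved compounds for 24 hr. Activation was read as luciferase luminescence.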
% is scaled to controls: 0 for no effect and ±100 for the full control effect.

Sequence of Cytochrome P450 1A2 (Homo sapiens) (P05177 whole entry, looked up): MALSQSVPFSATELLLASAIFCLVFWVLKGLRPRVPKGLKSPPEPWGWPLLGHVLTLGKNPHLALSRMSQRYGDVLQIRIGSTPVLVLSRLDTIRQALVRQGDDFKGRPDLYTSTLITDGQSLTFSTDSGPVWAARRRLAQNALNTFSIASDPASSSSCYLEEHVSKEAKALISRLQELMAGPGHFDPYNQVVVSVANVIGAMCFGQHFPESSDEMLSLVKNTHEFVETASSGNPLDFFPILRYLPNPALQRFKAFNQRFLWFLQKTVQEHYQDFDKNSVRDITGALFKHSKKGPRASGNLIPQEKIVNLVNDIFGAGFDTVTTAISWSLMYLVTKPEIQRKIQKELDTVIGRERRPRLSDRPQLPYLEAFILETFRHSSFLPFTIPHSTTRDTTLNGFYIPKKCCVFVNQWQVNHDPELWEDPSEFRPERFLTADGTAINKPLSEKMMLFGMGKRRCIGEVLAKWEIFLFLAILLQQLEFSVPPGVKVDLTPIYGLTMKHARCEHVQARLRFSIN
Sequence of Cytochrome P450 2C19 (Homo sapiens) (P33261 whole entry, looked up): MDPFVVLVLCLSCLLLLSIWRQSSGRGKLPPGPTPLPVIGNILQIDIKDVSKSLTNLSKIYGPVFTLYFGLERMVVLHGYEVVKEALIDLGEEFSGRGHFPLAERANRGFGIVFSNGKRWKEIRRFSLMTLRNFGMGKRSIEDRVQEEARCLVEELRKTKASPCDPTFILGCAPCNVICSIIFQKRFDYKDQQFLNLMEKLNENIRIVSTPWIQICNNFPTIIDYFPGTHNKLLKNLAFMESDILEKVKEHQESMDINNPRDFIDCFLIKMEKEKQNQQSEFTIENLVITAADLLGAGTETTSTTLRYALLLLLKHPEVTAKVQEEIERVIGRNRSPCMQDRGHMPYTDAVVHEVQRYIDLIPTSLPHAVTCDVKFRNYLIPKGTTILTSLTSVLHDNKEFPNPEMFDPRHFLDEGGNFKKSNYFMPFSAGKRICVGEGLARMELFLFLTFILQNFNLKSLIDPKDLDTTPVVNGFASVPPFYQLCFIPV
Sequence of Nuclear receptor subfamily 1 group I member 2 (Homo sapiens) (O75469 whole entry, looked up): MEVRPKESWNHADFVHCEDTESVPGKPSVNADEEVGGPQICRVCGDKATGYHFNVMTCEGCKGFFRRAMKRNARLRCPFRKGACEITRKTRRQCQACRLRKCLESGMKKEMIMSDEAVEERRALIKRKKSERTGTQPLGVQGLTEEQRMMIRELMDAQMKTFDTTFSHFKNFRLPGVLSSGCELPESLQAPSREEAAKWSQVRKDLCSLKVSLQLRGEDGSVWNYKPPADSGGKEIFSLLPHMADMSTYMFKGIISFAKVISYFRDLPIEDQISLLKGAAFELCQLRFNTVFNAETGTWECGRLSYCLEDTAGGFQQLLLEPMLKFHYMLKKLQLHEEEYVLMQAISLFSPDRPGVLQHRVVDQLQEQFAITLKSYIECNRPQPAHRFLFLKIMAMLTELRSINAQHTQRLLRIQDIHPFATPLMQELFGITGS
Sequence of Nuclear receptor subfamily 1 group I member 2 (Rattus norvegicus) (Q9R1A7 whole entry, looked up): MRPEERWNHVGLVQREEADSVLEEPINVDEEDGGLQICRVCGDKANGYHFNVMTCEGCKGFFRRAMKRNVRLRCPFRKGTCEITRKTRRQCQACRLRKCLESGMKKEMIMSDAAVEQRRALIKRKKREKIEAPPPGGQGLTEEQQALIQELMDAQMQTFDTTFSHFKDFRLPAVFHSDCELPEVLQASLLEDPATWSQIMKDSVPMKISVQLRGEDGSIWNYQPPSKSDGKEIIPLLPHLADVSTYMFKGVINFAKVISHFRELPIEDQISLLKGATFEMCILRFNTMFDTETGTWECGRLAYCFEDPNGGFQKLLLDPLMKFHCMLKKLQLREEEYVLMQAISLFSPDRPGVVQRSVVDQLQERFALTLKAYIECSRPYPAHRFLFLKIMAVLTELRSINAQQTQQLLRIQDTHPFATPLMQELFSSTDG
Sequence of Cytochrome P450 3A4 (Homo sapiens) (P08684 whole entry, looked up): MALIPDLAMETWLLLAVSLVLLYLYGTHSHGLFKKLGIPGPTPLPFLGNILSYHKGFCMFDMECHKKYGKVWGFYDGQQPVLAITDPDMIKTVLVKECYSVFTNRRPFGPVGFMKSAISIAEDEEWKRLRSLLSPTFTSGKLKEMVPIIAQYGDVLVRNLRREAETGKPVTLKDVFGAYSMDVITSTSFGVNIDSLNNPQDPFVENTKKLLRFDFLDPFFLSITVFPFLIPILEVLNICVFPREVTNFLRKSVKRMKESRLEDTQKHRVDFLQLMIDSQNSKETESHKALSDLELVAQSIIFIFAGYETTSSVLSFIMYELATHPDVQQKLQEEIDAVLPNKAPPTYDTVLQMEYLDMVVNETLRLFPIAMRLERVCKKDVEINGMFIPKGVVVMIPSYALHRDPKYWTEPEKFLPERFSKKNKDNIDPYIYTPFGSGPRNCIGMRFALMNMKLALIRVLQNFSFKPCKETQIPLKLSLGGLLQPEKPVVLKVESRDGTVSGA
Sequence of Voltage-gated inwardly rectifying potassium channel KCNH2 (Homo sapiens) (Q12809 whole entry, looked up): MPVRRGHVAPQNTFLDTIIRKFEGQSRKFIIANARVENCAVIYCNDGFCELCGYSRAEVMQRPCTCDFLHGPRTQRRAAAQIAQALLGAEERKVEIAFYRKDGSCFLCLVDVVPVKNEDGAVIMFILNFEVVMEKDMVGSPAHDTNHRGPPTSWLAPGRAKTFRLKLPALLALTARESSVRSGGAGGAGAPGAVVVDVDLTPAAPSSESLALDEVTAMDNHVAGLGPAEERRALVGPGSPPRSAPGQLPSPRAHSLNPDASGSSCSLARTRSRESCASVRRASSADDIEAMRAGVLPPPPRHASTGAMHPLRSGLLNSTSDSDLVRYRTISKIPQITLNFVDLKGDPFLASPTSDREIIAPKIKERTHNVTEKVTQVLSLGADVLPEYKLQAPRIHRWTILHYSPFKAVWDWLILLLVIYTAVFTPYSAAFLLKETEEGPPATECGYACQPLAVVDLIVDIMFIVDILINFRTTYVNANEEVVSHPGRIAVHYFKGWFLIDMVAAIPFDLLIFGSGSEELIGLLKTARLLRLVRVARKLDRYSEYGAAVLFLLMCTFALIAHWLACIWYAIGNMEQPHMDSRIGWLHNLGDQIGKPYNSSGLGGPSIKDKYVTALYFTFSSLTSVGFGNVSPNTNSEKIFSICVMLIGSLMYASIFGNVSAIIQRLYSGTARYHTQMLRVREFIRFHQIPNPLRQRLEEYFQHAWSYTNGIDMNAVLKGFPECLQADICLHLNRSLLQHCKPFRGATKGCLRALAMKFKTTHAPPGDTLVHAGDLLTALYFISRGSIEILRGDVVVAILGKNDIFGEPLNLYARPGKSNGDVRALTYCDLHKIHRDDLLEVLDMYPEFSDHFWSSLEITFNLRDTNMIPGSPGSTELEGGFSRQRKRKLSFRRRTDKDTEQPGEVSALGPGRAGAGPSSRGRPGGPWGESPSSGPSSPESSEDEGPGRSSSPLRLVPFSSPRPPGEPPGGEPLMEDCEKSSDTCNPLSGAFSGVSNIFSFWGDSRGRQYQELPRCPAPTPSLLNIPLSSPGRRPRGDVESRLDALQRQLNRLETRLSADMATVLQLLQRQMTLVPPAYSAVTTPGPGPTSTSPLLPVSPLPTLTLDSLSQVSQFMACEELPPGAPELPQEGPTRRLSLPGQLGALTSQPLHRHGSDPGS
Sequence of Cytochrome P450 2D6 (Homo sapiens) (P10635 whole entry, looked up): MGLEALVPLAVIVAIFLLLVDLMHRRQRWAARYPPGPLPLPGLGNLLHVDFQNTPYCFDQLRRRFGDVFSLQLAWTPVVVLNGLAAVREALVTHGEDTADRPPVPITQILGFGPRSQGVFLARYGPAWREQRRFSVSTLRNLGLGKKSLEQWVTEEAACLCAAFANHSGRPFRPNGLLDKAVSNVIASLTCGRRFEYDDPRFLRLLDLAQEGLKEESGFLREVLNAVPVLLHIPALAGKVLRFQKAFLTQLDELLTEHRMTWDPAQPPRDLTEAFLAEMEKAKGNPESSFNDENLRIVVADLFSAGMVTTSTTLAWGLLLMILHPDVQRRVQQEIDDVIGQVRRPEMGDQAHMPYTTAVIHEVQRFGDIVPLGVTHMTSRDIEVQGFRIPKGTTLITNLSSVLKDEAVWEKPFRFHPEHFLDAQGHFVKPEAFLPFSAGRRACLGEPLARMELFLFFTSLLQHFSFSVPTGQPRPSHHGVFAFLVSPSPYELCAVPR
Sequence of Cytochrome P450 2C9 (Homo sapiens) (P11712 whole entry, looked up): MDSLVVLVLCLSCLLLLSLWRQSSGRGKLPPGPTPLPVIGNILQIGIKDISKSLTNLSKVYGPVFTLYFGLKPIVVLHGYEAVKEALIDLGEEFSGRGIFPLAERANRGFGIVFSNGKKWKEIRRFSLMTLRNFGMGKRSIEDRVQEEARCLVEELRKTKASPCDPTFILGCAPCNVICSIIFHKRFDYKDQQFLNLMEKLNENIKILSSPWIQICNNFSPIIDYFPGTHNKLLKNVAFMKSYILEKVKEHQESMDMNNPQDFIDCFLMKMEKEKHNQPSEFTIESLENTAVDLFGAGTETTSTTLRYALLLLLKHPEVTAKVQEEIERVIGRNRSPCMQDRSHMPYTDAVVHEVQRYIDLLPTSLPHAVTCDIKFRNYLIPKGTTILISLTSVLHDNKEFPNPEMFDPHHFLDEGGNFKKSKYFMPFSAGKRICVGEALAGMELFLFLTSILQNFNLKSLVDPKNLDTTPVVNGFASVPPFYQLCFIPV

Consider `C1COCCN1`, for which the Potency result in experiment [1], in [2], in experiment [3], in [4], in experiment [5] and in [6] was “inactive” in each case. Moreover, the Potency entry in [7], in [8], in [9], in experiment [10], in [11] and in [12] was “inactive” in each case.

With `O=Cc1ccccc1C=O`, the Potency in experiment [1] was 48.6 µM (active) and inactive; in experiment [2] it was 48.6 µM (active) and inactive; in experiment [3], 15.4 µM (active) and inactive; in experiment [4], 21.7 µM (active) and inactive; in experiment [5], 30.6 µM (active) and inactive; in experiment [6], 19.3 µM (active) and inactive. The Potency was 35.6 µM (active) and inactive in [9]; 63.3 µM (active) and inactive in experiment [10]. Besides, the max activation in experiment [13] is 5.06% (inactive). Also, the Potency result in experiment [14], in experiment [15], in [8], in [11] and in experiment [12] was “inactive” each time.

Consider `O=C(O)COCCN1CCN(C(c2ccccc2)c2ccc(Cl)cc2)CC1` (centres undefined), for which the Potency result in [1], in experiment [2], in [3], in experiment [4], in experiment [5] and in experiment [6] was “inactive” each time. Also, the Potency entry in experiment [15] is “inactive”. The max activation in experiment [13] was 1.59% (inactive).

For the compound `CN(C)C`, the Potency entry in experiment [1], in [2], in experiment [3], in experiment [4], in [5] and in experiment [6] was “inactive” each time. In addition, the Potency result in experiment [7], in experiment [8], in experiment [9], in [10], in experiment [11] and in experiment [12] was “inactive” each time.

In the case of `C=CC(=O)OCCCC`, the Potency entry in experiment [1], in experiment [2], in [3], in experiment [4], in experiment [5] and in [6] was “inactive” each time. The Potency entry in [7], in experiment [8], in experiment [9], in [10], in [11] and in experiment [12] was “inactive” throughout.

Turning to `Oc1c(Cl)ccc(Cl)c1Cl`, the Potency entry in experiment [1], in experiment [2], in experiment [3], in experiment [4], in experiment [5] and in experiment [6] was “inactive” each time. In addition, the Potency entry in experiment [11] and in experiment [12] was “inactive” throughout. For the same compound, the Potency in experiment [7] was 71 µM (active); in [8], 79.5 µM (active) and inactive; in experiment [9], 35.5 µM (active) and 35.6 µM (active); in experiment [10], 35.5 µM (active) and 35.6 µM (active).

Regarding `CCCCCC1C(=O)CCC1CC(=O)OC` (centres undefined), the Potency entry in experiment [1], in experiment [2], in experiment [3], in experiment [4], in experiment [5] and in [6] was “inactive” throughout. Moreover, the Potency result in experiment [7], in experiment [11] and in [12] was “inactive” each time. Also, the Potency in experiment [8] was 993 nM (active) and 3.56 µM (active); in [9] it was 24.9 µM (active) and 31.7 µM (active); in [10] it was 28 µM (active) and 28.3 µM (active).

Regarding `CC(=O)[C@@]1(O)CC[C@H]2[C@@H]3C[C@H](C)C4=CC(=O)C=C[C@]4(C)[C@@]3(F)[C@@H](O)C[C@@]21C`, the Potency entry in [1], in [2], in experiment [3], in experiment [4], in experiment [5] and in experiment [14] was “inactive” each time. In addition, the Potency result in experiment [15], in [8], in experiment [10] and in experiment [11] was “inactive” in each case. In addition, the Potency in experiment [6] was 15.4 µM (active); in experiment [9], 10 µM (active) and 6.92 µM (active).

For the compound `CC(=O)[C@H]1CC[C@H]2[C@@H]3CC=C4C[C@@H](O)CC[C@]4(C)[C@H]3CC[C@]12C`, the Potency entry in experiment [1], in experiment [2], in experiment [3], in experiment [4], in experiment [5] and in [14] was “inactive” each time. The Potency result in experiment [15], in experiment [7], in [8], in experiment [10], in [11] and in [12] was “inactive” throughout. In experiment [6], the Potency is 24.3 µM (active) and 23.7 µM (active). In addition, the max activation in experiment [13] was -3.68% (inactive).

Turning to `CC1(C)O[C@@H]2C[C@H]3[C@@H]4C[C@H](F)C5=CC(=O)C=C[C@]5(C)[C@@]4(F)[C@@H](O)C[C@]3(C)[C@]2(C(=O)CO)O1`, the Potency result in experiment [1], in [2], in experiment [3], in experiment [4], in experiment [5] and in [7] was “inactive” each time. The Potency entry in experiment [8], in [10] and in experiment [11] was “inactive” each time. In addition, the Potency in experiment [6] was 24.3 µM (active) and 8.41 µM (active); in experiment [13], 11.2 µM (active); in [15], 15.8 µM (active); in [9], 39.9 µM (active); in [12], 20 µM (active) and 3.89 µM (active).

In the case of `NCCN`, the Potency result in experiment [1], in [2], in experiment [3], in experiment [4], in [5] and in experiment [6] was “inactive” throughout. Also, the Potency result in experiment [14], in experiment [15], in experiment [9], in [10] and in [11] was “inactive” in each case. In experiment [13], the max activation is -1.7% (inactive). In addition, in experiment [12], the Potency is 81.2 µM (active) and inactive.

As for `Cc1ccc(N)c([N+](=O)[O-])c1`, the Potency entry in [1], in experiment [2], in experiment [3], in experiment [4], in [5] and in experiment [6] was “inactive” each time. Moreover, the Potency result in experiment [9], in [11] and in experiment [12] was “inactive” throughout. Besides, the Potency was 39.4 µM (active) and inactive in experiment [7]; 39.4 µM (active) in experiment [8]; 15.7 µM (active) and 14.2 µM (active) in experiment [10].

Take `CC1(C)NC(=O)N(c2ccc([N+](=O)[O-])c(C(F)(F)F)c2)C1=O`: the Potency entry in [1], in experiment [2], in [4], in experiment [5], in experiment [7] and in experiment [11] was “inactive” each time. For the same compound, the Potency in [8] was 2.52 µM (active) and 1.38 µM (active); in experiment [9], 10 µM (active) and 7.76 µM (active); in [10], 11.2 µM (active) and 12.3 µM (active).

With `O=[Se](O)O`, the Potency entry in experiment [2], in experiment [4], in experiment [6], in experiment [11] and in experiment [12] was “inactive” in each case. The Potency in [3] was 54.5 µM (active); in experiment [5], 24.4 µM (active); in experiment [8], 56.5 µM (active); in [9], 7.11 µM (active); in [10], “inactive and 13.6 µM (active)”. For the same compound, the activity change, negative = cytotoxicity in [3] was 5.77% [at 19 µM] (inactive); in [5], 2.81% [at 19 µM] (inactive). Besides, the activity change, negative = inhibition in [8] was -23.6% [at 23.6 µM] (inactive).
